The source of these data is PubChem BioAssay (Tox21).

The structures appear in SMILES notation. Inconclusive results are not listed. Where a call stands in place of a potency, no number is given. Calls of active or inactive are those of the source. Unless noted, calls follow the shape of the full dose curve.

Sequence of Thyrotropin receptor (Homo sapiens) (P16473 whole entry, looked up): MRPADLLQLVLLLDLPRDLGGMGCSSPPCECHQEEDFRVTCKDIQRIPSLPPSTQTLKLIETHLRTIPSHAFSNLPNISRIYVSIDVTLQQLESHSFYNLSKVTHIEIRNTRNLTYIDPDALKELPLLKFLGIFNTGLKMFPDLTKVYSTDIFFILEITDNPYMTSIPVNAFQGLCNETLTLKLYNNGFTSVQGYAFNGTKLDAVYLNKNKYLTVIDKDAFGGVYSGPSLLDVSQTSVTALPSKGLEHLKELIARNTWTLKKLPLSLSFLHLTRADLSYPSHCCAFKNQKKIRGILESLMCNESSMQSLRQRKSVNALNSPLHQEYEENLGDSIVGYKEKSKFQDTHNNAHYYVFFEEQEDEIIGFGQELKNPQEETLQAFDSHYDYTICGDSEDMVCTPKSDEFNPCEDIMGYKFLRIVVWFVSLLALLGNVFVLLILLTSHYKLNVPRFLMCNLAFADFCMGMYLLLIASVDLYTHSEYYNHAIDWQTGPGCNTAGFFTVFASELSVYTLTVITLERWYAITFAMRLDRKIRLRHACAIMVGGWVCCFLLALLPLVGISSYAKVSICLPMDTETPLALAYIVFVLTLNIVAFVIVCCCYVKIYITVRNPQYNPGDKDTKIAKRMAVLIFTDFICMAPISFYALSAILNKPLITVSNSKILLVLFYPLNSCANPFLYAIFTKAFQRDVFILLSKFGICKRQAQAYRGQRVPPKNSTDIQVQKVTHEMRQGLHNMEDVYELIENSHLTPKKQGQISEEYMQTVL

Test system in one assay: not listed separately
In words: qHTS assay to identify small molecule agonists or antagonists of the thyroid stimulating hormone receptor (TSHR) signaling pathway - wild type cell line counter screen (AID 1259384). The note with it: HEK293 wild type, cAMP HTRF counter-screen; series mostly up to 92.4 µM. Put shortly: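 Wild-type HEK293 cells were plated 18 h at 37 C/5% CO2, pin-dosed with compound plus Ro20-1724 medium, held 30 min at room temperature, then given cAMP-d2 and anti-cAMP-cryptate; fluorescence was read after 1 h. Fifteen concentrations, triplicate.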
With `CC1CCCCC1NC(=O)Nc1ccccc1` (stereo unspecified), the Potency entry was “inactive”.

As to `CCCSC(=O)N(CCC)CCC`, the Potency entry was “inactive”.

On to `N#CC(CCc1ccc(Cl)cc1)(Cn1cncn1)c1ccccc1` (stereo unspecified), for which the Potency result was “inactive”.

Consider `CCS(=O)(=O)CCSP(=O)(OC)OC`, for which the Potency entry is “inactive”.

Regarding `C=CCC1=C(C)[C@@H](OC(=O)[C@@H]2[C@@H](C=C(C)C)C2(C)C)CC1=O`, the Potency entry was “inactive”.

On to `O=C(CCN1CC1)OCC(CO)(COC(=O)CCN1CC1)COC(=O)CCN1CC1`, for which the Potency result was “inactive”.

`COc1cccc2c1cc([N+](=O)[O-])c1c(C(=O)O)cc3c(c12)OCO3`: the Potency entry is “inactive”.

Regarding `CC(CC(C#N)(c1ccccc1)c1ccccc1)N(C)C` (stereo unspecified), the Potency result was “inactive”.

Turning to `Fc1ccc(C2(Cn3cncn3)OC2c2ccccc2Cl)cc1` (stereo unspecified), the Potency entry is “inactive”.

As for `COC(=O)COc1ccc(Cl)cc1Cl`, the Potency entry was “inactive”.

Turning to `CCCCC(=O)Cl`, the Potency entry was “inactive”.

Take `O=[N+]([O-])c1cccc(O)c1`: the Potency result is “inactive”.

`CCCCN(CCCCO)N=O`: the Potency entry is “inactive”.

For `CCCCCCBr`, the Potency result is “inactive”.

Consider `CCCSP(=O)(OCC)Oc1ccc(Br)cc1Cl` (stereo unspecified), for which the Potency result is “inactive”.

Consider `Cc1ccccc1CO[C@@H]1C[C@@]2(C(C)C)CC[C@]1(C)O2`, for which the Potency entry is “inactive”.

`O=[N+]([O-])c1cccc2c([N+](=O)[O-])cccc12`: the Potency entry is “inactive”.

Turning to `CC(C)COP(=O)(OCC(C)C)OCC(C)C`, the Potency result was “inactive”.

`COc1cc(OC)nc(Sc2cccc(Cl)c2C(=O)O)n1`: the Potency result is “inactive”.

On to `C[C@]1(O)CC[C@H]2[C@@H]3CCC4=CC(=O)CC[C@]4(C)[C@@]3(F)[C@@H](O)C[C@@]21C`, for which the Potency entry is “inactive”.

In the case of `CC(C1CC1)C(O)(Cn1cncn1)c1ccc(Cl)cc1` (stereo unspecified), the Potency result was “inactive”.

As for `CC1CCC(=O)O1` (stereo unspecified), the Potency entry is “inactive”.

Consider `CC(C)[N+](=O)[O-]`, for which the Potency entry was “inactive”.

In the case of `COc1cccc(C(=O)NN(C(=O)c2cc(C)cc(C)c2)C(C)(C)C)c1C`, the Potency result was “inactive”.

Take `CCOP(=S)(Oc1cnc(C(C)(C)C)nc1)OC(C)C` (stereo unspecified): the Potency entry was “inactive”.

Take `O=[N+]([O-])c1cc(Cl)c(Cl)c(Cl)c1`: the Potency result was “inactive”.

With `N#CC(O)c1ccccc1` (stereo unspecified), the Potency result was “inactive”.

For a further assay, the target named is Thyrotropin receptor (Homo sapiens) (UniProt P16473). In words: qHTS assay to identify small molecule antagonists of the thyroid stimulating hormone receptor (TSHR) signaling pathway (AID 1259385). Also: nearly all actives have a fitted effect of over 20% in size. The conditions noted are these: TSHR-HEK293 cAMP HTRF, TSH-stimulated antagonist mode; series mostly up to 92.4 µM. Put shortly:
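TSHR-HEK293 cells were plated and held 18 h at 37C/5% CO2, then given compound plus Ro20-1724 and stimulated with TSH at 1.5 ng/mL final. After 30 min at room temperature, cAMP was detected with cAMP-d2/anti-cAMP-cryptate (1 h) by fluorescence.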
A general note: qHTS replaces the single test concentration by a dilution series.
Turning to `CC1CCCCC1NC(=O)Nc1ccccc1` (stereo unspecified), the Potency entry was “inactive”.

Consider `CCCSC(=O)N(CCC)CCC`, for which the Potency entry is “inactive”.

Turning to `CCS(=O)(=O)CCSP(=O)(OC)OC`, the Potency entry is “inactive”.

In the case of `O=C(CCN1CC1)OCC(CO)(COC(=O)CCN1CC1)COC(=O)CCN1CC1`, the Potency result is “inactive”.

For `COc1cccc2c1cc([N+](=O)[O-])c1c(C(=O)O)cc3c(c12)OCO3`, the Potency entry is “inactive”.

`CC(CC(C#N)(c1ccccc1)c1ccccc1)N(C)C` (stereo unspecified): the Potency result is “inactive”.

For `Fc1ccc(C2(Cn3cncn3)OC2c2ccccc2Cl)cc1` (stereo unspecified), the Potency entry was “inactive”.

Take `CCCCC(=O)Cl`: the Potency entry is “inactive”.

As for `O=[N+]([O-])c1cccc(O)c1`, the Potency result was “inactive”.

As to `CCCCCCBr`, the Potency result is “inactive”.

In the case of `O=C(Nc1ccccc1)N(Cc1ccc(Cl)cc1)C1CCCC1`, the Potency entry was “inactive”.

Turning to `O=[N+]([O-])c1cccc2c([N+](=O)[O-])cccc12`, the Potency result is “inactive”.

As for `CCNc1nc(NC(C)C)nc(OC)n1`, the Potency result was “inactive”.

With `COC(C)(C)C`, the Potency result is “inactive”.

Consider `CNC(=O)Oc1cccc(C(C)C)c1`, for which the Potency entry is “inactive”.

Consider `COc1cc(OC)nc(Sc2cccc(Cl)c2C(=O)O)n1`, for which the Potency result is “inactive”.

Consider `C[C@]1(O)CC[C@H]2[C@@H]3CCC4=CC(=O)CC[C@]4(C)[C@@]3(F)[C@@H](O)C[C@@]21C`, for which the Potency result was “inactive”.

For the compound `CCC#N`, the Potency entry was “inactive”.

As for `CC(C1CC1)C(O)(Cn1cncn1)c1ccc(Cl)cc1` (stereo unspecified), the Potency entry is “inactive”.

With `CC1CCC(=O)O1` (stereo unspecified), the Potency result was “inactive”.

Consider `COc1cccc(C(=O)NN(C(=O)c2cc(C)cc(C)c2)C(C)(C)C)c1C`, for which the Potency entry is “inactive”.

Regarding `O=[N+]([O-])c1cc(Cl)c(Cl)c(Cl)c1`, the Potency result was “inactive”.

`ClCC(Cl)Cl`: the Potency result is “inactive”.

With `N#CC(O)c1ccccc1` (stereo unspecified), the Potency result was “inactive”.

Test system in the next assay: not listed separately
In words: qHTS assay to identify small molecule agonists of the estrogen receptor alpha (ER-alpha) signaling pathway in the presence of an antagonist - cell viability counter screen (AID 1259386; active = well fitted cell-killing curve with a large enough effect in the repeat runs;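 also: cells exposed to compounds for 22 h at 37 °C before the viability read; nearly all actives have a fitted effect of over 30% in size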; also: potency is read from the fitted curve at half-maximal effect). The conditions noted are these: VM7Luc4E2 viability, CellTiter-Fluor fluorescence, 22 h; series mostly up to 92.4 µM. A digest of the protocol: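 VM7Luc4E2, stripped-serum pre-culture 5 d; 24hr plating; +ICI-182,780 10.0nM final; cpds 15 conc, 22hr, 37C/5% CO2; CellTiter-Fluor added at 21hr, fluorescence 1hr later.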
`CC1CCCCC1NC(=O)Nc1ccccc1` (stereo unspecified): the Potency result was “inactive”.

For `CCCSC(=O)N(CCC)CCC`, the Potency entry is “inactive”.

`CC1(C(=O)Nc2ccc(O)c(Cl)c2Cl)CCCCC1`: the Potency entry was “inactive”.

Regarding `N#CC(CCc1ccc(Cl)cc1)(Cn1cncn1)c1ccccc1` (stereo unspecified), the Potency was 61.1 µM (active).

In the case of `CCS(=O)(=O)CCSP(=O)(OC)OC`, the Potency entry was “inactive”.

For the compound `[As]#[In]`, the Potency entry was “inactive”.

For `C=CCC1=C(C)[C@@H](OC(=O)[C@@H]2[C@@H](C=C(C)C)C2(C)C)CC1=O`, the Potency is 48.6 µM (active).

Turning to `O=C(CCN1CC1)OCC(CO)(COC(=O)CCN1CC1)COC(=O)CCN1CC1`, the Potency result is “inactive”.

As to `COc1cccc2c1cc([N+](=O)[O-])c1c(C(=O)O)cc3c(c12)OCO3`, the Potency was 61.1 µM (active).

For the compound `Fc1ccc(C2(Cn3cncn3)OC2c2ccccc2Cl)cc1` (stereo unspecified), the Potency entry was “inactive”.

Regarding `COC(=O)COc1ccc(Cl)cc1Cl`, the Potency entry was “inactive”.

As to `CCCCC(=O)Cl`, the Potency entry is “inactive”.

With `O=[N+]([O-])c1cccc(O)c1`, the Potency entry is “inactive”.

On to `CCCCN(CCCCO)N=O`, for which the Potency result is “inactive”.

Regarding `CCCCCCBr`, the Potency entry is “inactive”.

Turning to `CCCSP(=O)(OCC)Oc1ccc(Br)cc1Cl` (stereo unspecified), the Potency entry is “inactive”.

For `Cc1ccccc1CO[C@@H]1C[C@@]2(C(C)C)CC[C@]1(C)O2`, the Potency result was “inactive”.

As to `O=[N+]([O-])c1cccc2c([N+](=O)[O-])cccc12`, the Potency result was “inactive”.

Consider `CCNc1nc(NC(C)C)nc(OC)n1`, for which the Potency result is “inactive”.

For the compound `COC(C)(C)C`, the Potency result was “inactive”.

Regarding `CC(C)COP(=O)(OCC(C)C)OCC(C)C`, the Potency entry is “inactive”.

As for `CNC(=O)Oc1cccc(C(C)C)c1`, the Potency entry was “inactive”.

As for `COc1cc(OC)nc(Sc2cccc(Cl)c2C(=O)O)n1`, the Potency entry was “inactive”.

Take `C[C@]1(O)CC[C@H]2[C@@H]3CCC4=CC(=O)CC[C@]4(C)[C@@]3(F)[C@@H](O)C[C@@]21C`: the Potency entry is “inactive”.

Turning to `CCC#N`, the Potency entry was “inactive”.

On to `CC(C1CC1)C(O)(Cn1cncn1)c1ccc(Cl)cc1` (stereo unspecified), for which the Potency entry was “inactive”.

Take `CC1CCC(=O)O1` (stereo unspecified): the Potency entry is “inactive”.

In the case of `CC(C)[N+](=O)[O-]`, the Potency result is “inactive”.

For the compound `CCOC(=O)NC(=S)Nc1ccccc1NC(=S)NC(=O)OCC`, the Potency result is “inactive”.

Regarding `COCC(=O)N(c1c(C)cccc1C)N1CCOC1=O`, the Potency entry was “inactive”.

Regarding `CCOP(=S)(Oc1cnc(C(C)(C)C)nc1)OC(C)C` (stereo unspecified), the Potency result is “inactive”.

On to `O=[N+]([O-])c1cc(Cl)c(Cl)c(Cl)c1`, for which the Potency entry is “inactive”.

In the case of `CCCCOC(=O)c1ccccc1N`, the Potency result is “inactive”.

On to `ClCC(Cl)Cl`, for which the Potency entry was “inactive”.

Take `N#CC(O)c1ccccc1` (stereo unspecified): the Potency entry is “inactive”.
